This note sets out measurements from article PMC8222333, “AsCas12a ultra nuclease facilitates the rapid generation of therapeutic cell medicines”.

Common to all, as to test: Spec-seq (native PAGE EMSA with sequencing of bound and unbound); 25 mM Tris-HCl pH 7.4, 150 mM KCl, 5 mM MgCl2, 10% glycerol, 1 mM DTT, 40 ng/uL salmon sperm DNA; 400 nM Cas12a, 480 nM crRNA, 50 nM library, 37 C 1 h; native PAGE at room temperature; high values mean tight binding
What all share (conditions): protein: recombinant

For assay [1], the target named is dAsCas12a S542R (Acidaminococcus sp., UniProt U2UMQ6 1-1307, S542R;D908A;E993A;D1235A).
Assay [2] addresses d-enCas12a (Acidaminococcus sp., UniProt U2UMQ6 1-1307, E174R;S542R;K548R;D908A;E993A;D1235A).
Assay [3] deals with d-enCas12a-Ultra (Acidaminococcus sp., UniProt U2UMQ6 1-1307, E174R;S542R;K548R;M537R;F870L;D908A;E993A;D1235A).
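Further: relative affinity from the bound to unbound sequence frequency ratio in Spec-seq.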

B1: AACC (dsDNA)
DNA 1: GCTATCTAGTGCTCAGTACGCACTGAACCAGGAAACTTCTGGCAGGACCAGGTCATGAGATCGGAAGAGCACACGTCTGAACTCCAGTCA
DNA 2: TGACTGGAGTTCAGACGTGTGCTCTTCCGATCTCATGACCTGGTCCTGCCAGAAGTTTCCTGGTTCAGTGCGTACTGAGCACTAGATAGC
RNA: AAUUUCUACUCUUGUAGAUAGGAAACUUCUGGCAGGACC
Consider B1, for which the binding signal is -7.9 lnKA in assay [1], -2.33 lnKA in assay [2] and -0.621 lnKA in assay [3].

B2: ACAA (dsDNA)
DNA 1: GCTATCTAGTGCTCAGTACGCACTGACAAAGGAAACTTCTGGCAGGACCAGGTCATGAGATCGGAAGAGCACACGTCTGAACTCCAGTCA
DNA 2: TGACTGGAGTTCAGACGTGTGCTCTTCCGATCTCATGACCTGGTCCTGCCAGAAGTTTCCTTTGTCAGTGCGTACTGAGCACTAGATAGC
RNA: AAUUUCUACUCUUGUAGAUAGGAAACUUCUGGCAGGACC
Consider B2, for which the binding signal in assay [1] was -8.6 lnKA; in assay [2], -5.98 lnKA; in assay [3], -3.44 lnKA.

B3: ACAC (dsDNA)
DNA 1: GCTATCTAGTGCTCAGTACGCACTGACACAGGAAACTTCTGGCAGGACCAGGTCATGAGATCGGAAGAGCACACGTCTGAACTCCAGTCA
DNA 2: TGACTGGAGTTCAGACGTGTGCTCTTCCGATCTCATGACCTGGTCCTGCCAGAAGTTTCCTGTGTCAGTGCGTACTGAGCACTAGATAGC
RNA: AAUUUCUACUCUUGUAGAUAGGAAACUUCUGGCAGGACC
Take B3: the binding signal was -8.48 lnKA in assay [1], -5.72 lnKA in assay [2] and -3.38 lnKA in assay [3].

B4: AAGT (dsDNA)
DNA 1: GCTATCTAGTGCTCAGTACGCACTGAAGTAGGAAACTTCTGGCAGGACCAGGTCATGAGATCGGAAGAGCACACGTCTGAACTCCAGTCA
DNA 2: TGACTGGAGTTCAGACGTGTGCTCTTCCGATCTCATGACCTGGTCCTGCCAGAAGTTTCCTACTTCAGTGCGTACTGAGCACTAGATAGC
RNA: AAUUUCUACUCUUGUAGAUAGGAAACUUCUGGCAGGACC
Take B4: the binding signal in assay [1] was -8.46 lnKA; in assay [2] it was -5.71 lnKA; in assay [3], -3.41 lnKA.

B5: AAGG (dsDNA)
DNA 1: GCTATCTAGTGCTCAGTACGCACTGAAGGAGGAAACTTCTGGCAGGACCAGGTCATGAGATCGGAAGAGCACACGTCTGAACTCCAGTCA
DNA 2: TGACTGGAGTTCAGACGTGTGCTCTTCCGATCTCATGACCTGGTCCTGCCAGAAGTTTCCTCCTTCAGTGCGTACTGAGCACTAGATAGC
RNA: AAUUUCUACUCUUGUAGAUAGGAAACUUCUGGCAGGACC
Turning to B5, the figures for the binding signal in assay [1], in assay [2] and in assay [3] were -8.67 lnKA, -5.8 lnKA and -3.49 lnKA, respectively.

B6: AAGA (dsDNA)
DNA 1: GCTATCTAGTGCTCAGTACGCACTGAAGAAGGAAACTTCTGGCAGGACCAGGTCATGAGATCGGAAGAGCACACGTCTGAACTCCAGTCA
DNA 2: TGACTGGAGTTCAGACGTGTGCTCTTCCGATCTCATGACCTGGTCCTGCCAGAAGTTTCCTTCTTCAGTGCGTACTGAGCACTAGATAGC
RNA: AAUUUCUACUCUUGUAGAUAGGAAACUUCUGGCAGGACC
Take B6: the figures for the binding signal in assay [1], in assay [2] and in assay [3] were -8.52 lnKA, -5.74 lnKA and -3.38 lnKA, respectively.

B7: ACAG (dsDNA)
DNA 1: GCTATCTAGTGCTCAGTACGCACTGACAGAGGAAACTTCTGGCAGGACCAGGTCATGAGATCGGAAGAGCACACGTCTGAACTCCAGTCA
DNA 2: TGACTGGAGTTCAGACGTGTGCTCTTCCGATCTCATGACCTGGTCCTGCCAGAAGTTTCCTCTGTCAGTGCGTACTGAGCACTAGATAGC
RNA: AAUUUCUACUCUUGUAGAUAGGAAACUUCUGGCAGGACC
As to B7, the binding signal was -8.64 lnKA in assay [1], -5.79 lnKA in assay [2] and -3.45 lnKA in assay [3].

B8: AACT (dsDNA)
DNA 1: GCTATCTAGTGCTCAGTACGCACTGAACTAGGAAACTTCTGGCAGGACCAGGTCATGAGATCGGAAGAGCACACGTCTGAACTCCAGTCA
DNA 2: TGACTGGAGTTCAGACGTGTGCTCTTCCGATCTCATGACCTGGTCCTGCCAGAAGTTTCCTAGTTCAGTGCGTACTGAGCACTAGATAGC
RNA: AAUUUCUACUCUUGUAGAUAGGAAACUUCUGGCAGGACC
Take B8: the values for the binding signal in assay [1], in assay [2] and in assay [3] were -8.54 lnKA, -4.69 lnKA and -1.81 lnKA, respectively.

B9: AACG (dsDNA)
DNA 1: GCTATCTAGTGCTCAGTACGCACTGAACGAGGAAACTTCTGGCAGGACCAGGTCATGAGATCGGAAGAGCACACGTCTGAACTCCAGTCA
DNA 2: TGACTGGAGTTCAGACGTGTGCTCTTCCGATCTCATGACCTGGTCCTGCCAGAAGTTTCCTCGTTCAGTGCGTACTGAGCACTAGATAGC
RNA: AAUUUCUACUCUUGUAGAUAGGAAACUUCUGGCAGGACC
Take B9: the binding signal was -8.29 lnKA in assay [1], -4.8 lnKA in assay [2] and -2.04 lnKA in assay [3].
